Molecules are shown by their SMILES. Some of the results follow. Where a call stands in place of a potency, no number is given. Inconclusive results are not listed. Active and inactive are the calls of the source. The call rests on the fitted dose curve; in most records, active means well fitted cell-killing curve with a large enough effect; inconclusive means small, poorly fitted or top-dose-only effect; inactive means flat fitted curve, though single readings scatter.
Potency means the concentration at half of the fitted maximal effect.

The test in a line: qHTS screen for small molecules that inhibit ELG1-dependent DNA repair: Hit Confirmation with Unstimulated Viability Assay.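 Further: compound exposure lasted 16 hours before reading; nearly all actives have a fitted effect of over 55% in size.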 The conditions noted are these: cell viability counter-screen, luminescence; series mostly up to 45.9 µM. An excerpt:
Cancer cells divide rapidly compared to normal cells in the body. During cell division, cancer cells need to duplicate their genome by DNA replication. The failure of genome duplication leads to cancer cells' death. Therefore, inhibitors of DNA replication could specifically kill cancer cells. Based on this concept, many chemotherapeutic agents were developed and have been used to treat cancer patients. However, there are a limited number of agents available in the clinical setting, and some of those that do exist have low efficacy and severe side effects. Therefore, if we can find the compounds that effectively block DNA replication either by directly damaging DNA or by inhibiting other cellular mechanisms, the options for cancer treatment will be broadened. With this in mind, we developed a quantitative high-throughput ELG1-luciferase reporter gene assay. Small molecules that specifically block ELG1 function in response to DNA damage can be identified by monitoring the suppression of luciferase activity. Since ELG1 defines a pathway for repairing DNA damage, agents blocking ELG1 function can be used to sensitize cancer cells to chemotherapeutic agents whose mechanism of action involves the induction of DNA damage.
NIH Molecular Libraries Probe Production Network [MLPCN]
NIH Chemical Genomics Center [NCGC]
Assay Provider: Kyungjae Myung, NHGRI, NIH
For genotoxicity screening, 2,000 cells in 4 uL/well were dispensed into white, solid-bottom 1536-well plates using a solenoid-based dispenser. 23 nL compound or DMSO vehicle were added by a pin tool, the plates were incubated 16 hr at 37 °C and 5% CO2. 5 ul ONE-Glo (Promega) was then added to each plate and following a 30 min incubation at room temperature, luciferase activity was quantified on a ViewLux CCD-based plate reader.
A general note: In qHTS, concentration-response curves come from the screen itself.
Regarding `CC(=O)N1CCc2cc(Br)cc(S(=O)(=O)CCC(=O)Nc3c(C)n(C)n(-c4ccccc4)c3=O)c21`, the Potency entry was “inactive”.

For the molecule `CC(=O)c1c(C)n(-c2ccc(C)cc2)c2ccc(O)cc12`, the Potency entry is “inactive”.

Regarding `COc1ccc(-c2nn(-c3ccccc3)cc2/C=C\C(=O)N2CCOCC2)cc1[N+](=O)[O-]`, the Potency result is “inactive”.

With `O=C(Nn1c(SCc2ccc([N+](=O)[O-])cc2)nc2ccccc2c1=O)c1ccc(F)cc1`, the Potency entry was “inactive”.

Take `CN(CC1CCCO1)S(=O)(=O)c1ccc(C(=O)Nc2ccc(F)cc2)cc1` (stereo not given): the Potency result was “inactive”.

`CN(C)c1ccnc2sc3c(=O)n(Cc4ccccc4)cnc3c12`: the Potency result is “inactive”.

For `CS(=O)(=O)c1ccc2nc(NC(=O)C3CCCCC3)sc2c1`, the Potency entry was “inactive”.

As to `Nc1nnc(SCC(=O)Nc2ccc3nc(SCC(=O)Nc4ccccc4)sc3c2)s1`, the Potency entry was “inactive”.

Take `Cc1ccc(Nc2nc(N3CCOCC3)nc(N3CCOCC3)n2)cc1Cl`: the Potency result was “inactive”.

As to `NC(=O)c1sc2nc3c(c(-c4ccccc4)c2c1N)CCC3`, the Potency result is “inactive”.

On to `OCCCNc1nccc(-c2cc(Nc3cccc(Cl)c3)ncn2)n1`, for which the Potency is 9.97 µM (active).

Turning to `Cc1ccccc1NC(=O)CSc1nc2ccc(Nc3nc(N4CCOCC4)nc(N4CCOCC4)n3)cc2s1`, the Potency result was “inactive”.

On to `COc1ccc(NC(C)=O)cc1NC(=O)CN1CCN(C2c3ccccc3-c3ccccc32)CC1`, for which the Potency entry is “inactive”.

For `COc1ccc(NC(=O)C2CCC(CNc3c(N4CCCCC4)c(=O)c3=O)CC2)c(OC)c1` (stereo not given), the Potency is 25 µM (active).

Consider `CS(=O)c1ccc(/C=C2\C=Cc3ccccc32)cc1` (stereo not given), for which the Potency result was “inactive”.

Consider `Cc1ccc(C)c(S(=O)(=O)N2CCN(c3ncnc4sccc34)CC2)c1`, for which the Potency was 6.28 µM (active).

In the case of `COc1ccc(-c2cc(C(=O)N(C)CC(=O)Nc3ccccc3Cl)c3ccccc3n2)cc1OC`, the Potency entry is “inactive”.

With `CC12CCC(C(=O)N3CCN(c4ncccn4)CC3)(c3nc4ccccc4nc31)C2(C)C` (stereo not given), the Potency result was “inactive”.

Take `Cc1nnc(N/N=C/c2ccccn2)[nH]c1=O`: the Potency result is “inactive”.

As to `CCc1ccc(N(CC)c2ncnc3nc[nH]c23)cc1`, the Potency entry is “inactive”.

For the origin of these results see PubChem BioAssay AID624252 (National Center for Advancing Translational Sciences (NCATS), 2012).
